The supplement of paper PMC12067093, “Discovery and optimisation of a covalent ligand for TRIM25 and its application to targeted protein ubiquitination” (Chemical Science, 2025)
The full data set covers some 21,000 targets. This sample favours those with the largest changes.

Compound: Cc1cc(ccc1-c1ccccc1)C(=O)N1CCCN(CC1)C(=O)CCl [compound 10]
Experiment: probe-labelled cysteine peptide fold change vs DMSO (competition) (log2 fold change); higher = less target engagement (more negative = stronger competition)
Details: THP-1, incubation time: 4 h
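Note: competitive profiling in live THP-1 cells: cysteine peptides tagged with an iodoacetamide desthiobiotin (IA-DTB) probe, intensity after compound treatment relative to DMSO-treated cells.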

Chain of UniProt O15050 (O15050 whole entry, looked up): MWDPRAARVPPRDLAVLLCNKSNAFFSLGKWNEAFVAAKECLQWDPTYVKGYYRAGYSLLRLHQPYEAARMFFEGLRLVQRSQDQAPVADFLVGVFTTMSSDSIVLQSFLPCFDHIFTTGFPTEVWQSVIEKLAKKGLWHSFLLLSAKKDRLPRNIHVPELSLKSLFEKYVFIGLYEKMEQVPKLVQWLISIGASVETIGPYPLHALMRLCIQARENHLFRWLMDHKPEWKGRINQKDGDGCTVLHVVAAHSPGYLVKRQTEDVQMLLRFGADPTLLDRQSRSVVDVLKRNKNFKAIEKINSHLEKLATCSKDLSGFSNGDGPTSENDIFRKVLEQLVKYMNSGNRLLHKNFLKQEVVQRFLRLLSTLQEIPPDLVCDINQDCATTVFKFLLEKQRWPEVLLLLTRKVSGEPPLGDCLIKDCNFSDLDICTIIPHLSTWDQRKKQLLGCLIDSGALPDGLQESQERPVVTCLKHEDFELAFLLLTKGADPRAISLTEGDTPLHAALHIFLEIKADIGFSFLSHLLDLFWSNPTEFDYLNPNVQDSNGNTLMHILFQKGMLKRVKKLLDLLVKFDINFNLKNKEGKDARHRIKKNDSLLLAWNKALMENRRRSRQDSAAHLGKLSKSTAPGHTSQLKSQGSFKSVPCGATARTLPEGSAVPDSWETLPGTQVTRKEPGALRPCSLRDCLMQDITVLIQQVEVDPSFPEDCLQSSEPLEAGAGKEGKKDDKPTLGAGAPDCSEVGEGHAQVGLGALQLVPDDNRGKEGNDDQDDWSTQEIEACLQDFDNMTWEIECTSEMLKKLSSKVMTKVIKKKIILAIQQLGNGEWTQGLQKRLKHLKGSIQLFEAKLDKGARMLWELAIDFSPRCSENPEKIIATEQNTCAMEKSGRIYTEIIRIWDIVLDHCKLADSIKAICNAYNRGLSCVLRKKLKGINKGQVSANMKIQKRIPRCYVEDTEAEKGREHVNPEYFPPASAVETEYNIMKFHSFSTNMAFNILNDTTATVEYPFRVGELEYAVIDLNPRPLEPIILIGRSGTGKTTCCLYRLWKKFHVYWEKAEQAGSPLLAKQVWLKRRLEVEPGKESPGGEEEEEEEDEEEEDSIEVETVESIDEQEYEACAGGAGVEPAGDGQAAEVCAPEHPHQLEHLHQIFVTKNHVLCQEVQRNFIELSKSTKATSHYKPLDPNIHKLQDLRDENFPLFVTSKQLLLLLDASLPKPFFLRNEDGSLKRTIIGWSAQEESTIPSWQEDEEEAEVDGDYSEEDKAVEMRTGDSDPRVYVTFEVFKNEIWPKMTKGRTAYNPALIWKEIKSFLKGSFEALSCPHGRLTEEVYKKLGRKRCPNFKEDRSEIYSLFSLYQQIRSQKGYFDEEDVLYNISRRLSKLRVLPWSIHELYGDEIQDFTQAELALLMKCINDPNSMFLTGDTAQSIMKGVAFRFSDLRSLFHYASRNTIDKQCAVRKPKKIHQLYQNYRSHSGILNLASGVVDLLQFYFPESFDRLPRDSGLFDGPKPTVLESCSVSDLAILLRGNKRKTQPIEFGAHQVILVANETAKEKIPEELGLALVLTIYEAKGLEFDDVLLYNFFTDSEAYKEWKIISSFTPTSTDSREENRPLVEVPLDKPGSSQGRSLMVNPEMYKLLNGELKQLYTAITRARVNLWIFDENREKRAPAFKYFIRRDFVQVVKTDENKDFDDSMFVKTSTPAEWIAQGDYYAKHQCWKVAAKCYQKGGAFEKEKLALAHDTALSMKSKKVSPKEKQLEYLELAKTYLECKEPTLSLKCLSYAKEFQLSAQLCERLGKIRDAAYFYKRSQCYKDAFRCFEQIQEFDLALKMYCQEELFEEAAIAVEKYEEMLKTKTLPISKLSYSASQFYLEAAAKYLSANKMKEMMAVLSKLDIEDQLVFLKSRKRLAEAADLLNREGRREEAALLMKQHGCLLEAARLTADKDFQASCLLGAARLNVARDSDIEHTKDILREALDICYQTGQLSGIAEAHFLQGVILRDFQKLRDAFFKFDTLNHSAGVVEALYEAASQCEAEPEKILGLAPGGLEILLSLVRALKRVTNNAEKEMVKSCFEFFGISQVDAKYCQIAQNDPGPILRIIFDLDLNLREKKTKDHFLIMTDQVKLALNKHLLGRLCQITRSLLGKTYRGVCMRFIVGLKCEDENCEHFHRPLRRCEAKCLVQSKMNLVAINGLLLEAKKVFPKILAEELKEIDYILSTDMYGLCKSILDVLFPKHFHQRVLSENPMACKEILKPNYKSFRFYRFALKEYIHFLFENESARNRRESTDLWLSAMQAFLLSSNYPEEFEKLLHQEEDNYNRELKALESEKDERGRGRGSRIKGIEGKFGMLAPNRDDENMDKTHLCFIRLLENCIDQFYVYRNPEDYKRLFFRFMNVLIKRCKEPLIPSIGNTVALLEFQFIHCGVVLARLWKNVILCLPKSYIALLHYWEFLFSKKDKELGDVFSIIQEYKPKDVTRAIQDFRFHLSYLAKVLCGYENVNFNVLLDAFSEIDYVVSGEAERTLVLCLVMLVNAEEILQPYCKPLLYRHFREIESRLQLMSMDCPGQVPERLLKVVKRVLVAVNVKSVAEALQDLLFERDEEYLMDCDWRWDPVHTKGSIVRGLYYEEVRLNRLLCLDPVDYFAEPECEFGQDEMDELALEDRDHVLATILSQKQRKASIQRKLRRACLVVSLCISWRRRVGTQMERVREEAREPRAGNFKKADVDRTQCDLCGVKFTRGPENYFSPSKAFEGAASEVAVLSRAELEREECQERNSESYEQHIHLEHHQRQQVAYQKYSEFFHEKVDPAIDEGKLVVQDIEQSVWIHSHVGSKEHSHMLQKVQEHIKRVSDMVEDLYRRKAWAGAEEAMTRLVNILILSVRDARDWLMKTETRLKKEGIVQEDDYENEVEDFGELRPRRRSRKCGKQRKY
Chain of UniProt Q9NPG3 (Q9NPG3 whole entry, looked up): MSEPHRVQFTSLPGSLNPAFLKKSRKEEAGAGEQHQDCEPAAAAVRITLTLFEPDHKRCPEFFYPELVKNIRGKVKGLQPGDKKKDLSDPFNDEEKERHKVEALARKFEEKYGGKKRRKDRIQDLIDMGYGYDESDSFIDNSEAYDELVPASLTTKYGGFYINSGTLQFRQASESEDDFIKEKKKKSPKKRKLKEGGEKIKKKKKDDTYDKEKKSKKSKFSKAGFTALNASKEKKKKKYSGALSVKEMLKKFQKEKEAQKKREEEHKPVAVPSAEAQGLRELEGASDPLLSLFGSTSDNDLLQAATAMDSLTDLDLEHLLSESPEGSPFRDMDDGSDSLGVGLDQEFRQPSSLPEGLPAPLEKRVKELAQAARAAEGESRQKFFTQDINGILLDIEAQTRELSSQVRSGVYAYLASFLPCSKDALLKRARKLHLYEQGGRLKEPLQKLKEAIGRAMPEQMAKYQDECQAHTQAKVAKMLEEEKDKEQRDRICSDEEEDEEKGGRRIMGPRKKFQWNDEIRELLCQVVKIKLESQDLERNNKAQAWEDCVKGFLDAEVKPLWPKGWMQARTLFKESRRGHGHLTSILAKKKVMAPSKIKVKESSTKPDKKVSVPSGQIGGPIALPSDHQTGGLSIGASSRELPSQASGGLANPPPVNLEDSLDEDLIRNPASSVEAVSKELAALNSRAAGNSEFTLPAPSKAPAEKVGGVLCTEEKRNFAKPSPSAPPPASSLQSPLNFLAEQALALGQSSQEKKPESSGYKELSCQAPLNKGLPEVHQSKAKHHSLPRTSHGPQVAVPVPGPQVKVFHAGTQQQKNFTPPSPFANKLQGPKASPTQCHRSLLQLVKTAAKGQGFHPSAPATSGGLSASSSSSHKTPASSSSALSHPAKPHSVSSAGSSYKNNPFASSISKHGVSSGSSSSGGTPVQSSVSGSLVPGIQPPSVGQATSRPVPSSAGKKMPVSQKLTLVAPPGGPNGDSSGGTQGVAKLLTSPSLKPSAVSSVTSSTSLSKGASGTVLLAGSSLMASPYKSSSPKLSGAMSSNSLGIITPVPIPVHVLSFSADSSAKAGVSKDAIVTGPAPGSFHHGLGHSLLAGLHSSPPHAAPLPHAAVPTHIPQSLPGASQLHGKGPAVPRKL
Chain of UniProt Q15631 (Q15631 whole entry): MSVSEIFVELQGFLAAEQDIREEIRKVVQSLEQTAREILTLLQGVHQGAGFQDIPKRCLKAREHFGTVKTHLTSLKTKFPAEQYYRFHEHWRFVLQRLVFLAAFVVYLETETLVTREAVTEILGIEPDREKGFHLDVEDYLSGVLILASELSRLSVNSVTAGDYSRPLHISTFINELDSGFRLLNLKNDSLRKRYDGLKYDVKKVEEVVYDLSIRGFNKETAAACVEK
Chain of UniProt Q4G0F5 (Q4G0F5 whole entry, looked up): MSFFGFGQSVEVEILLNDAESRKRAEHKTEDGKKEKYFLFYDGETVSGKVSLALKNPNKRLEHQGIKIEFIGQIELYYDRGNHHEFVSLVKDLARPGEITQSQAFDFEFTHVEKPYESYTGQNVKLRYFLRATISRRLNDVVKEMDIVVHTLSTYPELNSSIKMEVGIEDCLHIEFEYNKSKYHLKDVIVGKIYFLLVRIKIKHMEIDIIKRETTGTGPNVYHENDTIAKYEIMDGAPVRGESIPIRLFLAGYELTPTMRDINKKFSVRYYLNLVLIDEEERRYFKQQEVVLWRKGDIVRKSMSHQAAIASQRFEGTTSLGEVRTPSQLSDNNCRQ
Chain of UniProt P06132 (P06132 whole entry, looked up): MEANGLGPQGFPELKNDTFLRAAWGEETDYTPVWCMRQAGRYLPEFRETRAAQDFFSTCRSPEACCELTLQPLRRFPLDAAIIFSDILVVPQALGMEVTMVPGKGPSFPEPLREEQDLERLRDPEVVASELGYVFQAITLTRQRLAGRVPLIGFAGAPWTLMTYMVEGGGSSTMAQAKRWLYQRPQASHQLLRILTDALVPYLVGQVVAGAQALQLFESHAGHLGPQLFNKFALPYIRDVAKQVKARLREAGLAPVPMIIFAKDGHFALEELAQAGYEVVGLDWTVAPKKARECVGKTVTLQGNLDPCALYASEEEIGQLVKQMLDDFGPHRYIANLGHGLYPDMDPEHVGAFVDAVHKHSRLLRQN

Target	probe-labelled cysteine peptide fold change (10 µM)	probe-labelled cysteine peptide fold change (50 µM)
VPS41_P49754_638_DSTHCPLEK (UniProt P49754)	-0.172	-0.152
TPX2_Q9ULW0_301_GCTIVK (UniProt Q9ULW0)	0.583	0.294
UBR1_Q8IWV7_1603_NSLIELPDDYSCLLNQASHFR (UniProt Q8IWV7)	-0.114	-0.631
TRA2B_P62995_119_ANPDPNCCLGVFGLSLYTTER (UniProt P62995)	0.163	0.111
TRMT2A_Q8IZ69_270_GGTCAVAAPFDTVHIPEATK (UniProt Q8IZ69)	-0.0935	-0.357
TRPM2_O94759_72_ECVYFVESSK (UniProt O94759)	-0.0415	-0.249
USP3_Q9Y6I4_385_SFTDLEELDETELYMCHK (UniProt Q9Y6I4)	-0.114	-0.984
USP22_Q9UPT9_171_KITSNCTIGLR (UniProt Q9UPT9)	-0.315	-0.757
TWSG1_Q9GZX9_185_ISCESMGASK (UniProt Q9GZX9)	-0.121	-0.0863
VAPA_Q9P0L0_179_KLMEECK (UniProt Q9P0L0)	-0.0535	-0.275
UBR7_Q8N806_155+158_RPYPDPEDEIPDEMIQCVVCEDWFHGR (UniProt Q8N806)	-0.195	-1.14
TRIM28_Q13263_221+229_HEPLVLFCESCDTLTCR (UniProt Q13263)	-0.0841	-0.368
TTF1_Q15361_445_KTQACLASK (UniProt Q15361)	-0.039	-0.411
USP19_O94966_656+659_LVCPVCAK (UniProt O94966)	-0.159	-1.2
UBR7_Q8N806_46_CSYSQGSVKR (UniProt Q8N806)	-0.118	-0.607
TXNDC9_O14530_94_ESENVVCHFYR (UniProt O14530)	-0.0612	-0.0184
TUBAL3_A6NHL2_322+323_YMACCLLYR<|>TUBA1B_P68366_315+316_YMACCLLYR<|>TUBA4A_Q9BQE3_315+316_YMACCLLYR (UniProt P68366+Q9BQE3+A6NHL2)	-0.349	-0.661
USP13_Q92995_231_ENLWLNLTDGSVLCGK (UniProt Q92995)	0.0774	0.113
TRMT1_Q9NXH9_621_GDQCCYSHSPPTPR (UniProt Q9NXH9)	-0.0265	-0.0659
TXNL1_O43396_149_AGCECLNESDEHGFDNCLRK (UniProt O43396)	-0.189	-0.0731
VLDLR_P98155_251_CPASEIQCGSGECIHK (UniProt P98155)	-0.12	-0.248
VTA1_Q9NP79_87_QLGDNEAITQEIVGCAHLENYALK (UniProt Q9NP79)	0.0147	0.136
TRPM4_Q8TD43_759_QSGRPGCCGGR (UniProt Q8TD43)	-0.788	-2.09
TRMT10C_Q7L0Y3_78_SSVQEECVSTISSSKDEDPLAATR (UniProt Q7L0Y3)	-0.141	-0.518
USP15_Q9Y4E8_633+634_ISTETEETEGSLHCCK (UniProt Q9Y4E8)	-0.567	-1.51
UBXN7_O94888_478_KLSHLDYDITLQEAGLCPQETVFVQER (UniProt O94888)	0.134	-0.0436

Target	probe-labelled cysteine peptide fold change (10 µM)	probe-labelled cysteine peptide fold change (50 µM)
TTLL12_Q14166_361_PGVLLNQFPCENLLTVK (UniProt Q14166)	-0.00778	-0.111
UBR4_Q5T4S7_2618+2619_QLEGDCCSFITQLVNHFWK (UniProt Q5T4S7)	0.0442	-1.45
USP40_Q9NVE5_1054_RIEICLEPLQK (UniProt Q9NVE5)	0.0209	-0.0411
VCPIP1_Q96JH7_469+472_CLLCGALSELHVPPEWLAPGGK (UniProt Q96JH7)	-0.12	0.233
USP48_Q86UV5_652+658_KEEEELNFNEDILCPHGELCISENERR (UniProt Q86UV5)	-0.493	-1.42
UBE2O_Q9C0C9_375_NCAQGEGSMAK (UniProt Q9C0C9)	-0.0634	-0.156
TSPAN2_O60636_164_ESSEQVQPTCPK (UniProt O60636)	-0.411	-0.422
UBR5_O95071_572_VGVLMESVWNMNDSCR (UniProt O95071)	-0.0405	0.0537
TPRKB_Q9Y3C4_167_LSSQEESIGTLLDAIICR (UniProt Q9Y3C4)	0.0132	-0.163
UBA6_A0AVT1_156_YQCVVLTEMK	0.126	0.104
TSN_Q15631_225_ETAAACVEK (UniProt Q15631)	-0.291	-0.282
UHRF1BP1L_A0JNW5_398_NGWANELLHEFECNVEMLK (UniProt A0JNW5)	-0.0203	-0.158
TRAPPC13_A5PLN9_327_LSLEAIPDTVNLEEPFHITCK (UniProt A5PLN9)	0.0844	0.00702
VPS16_Q9H269_763_SPIGYLPFVEICMK (UniProt Q9H269)	0.149	0.152
VCPIP1_Q96JH7_219_SQECLIPVHVDGDGHCLVHAVSR (UniProt Q96JH7)	-2.4	< -5
TRIM33_Q9UPN9_276_KKEDVSESVGASGQRPVFCPVHK (UniProt Q9UPN9)	-0.0301	-0.148
TRPM7_Q96QT4_1411_FFVSTPSQPSCK (UniProt Q96QT4)	-0.337	-0.544
TRMT2A_Q8IZ69_463_VIGVELCPEAVEDAR (UniProt Q8IZ69)	-0.181	-1.16
USP34_Q70CQ2_1330_KGEGVQLPASCLPPPQK (UniProt Q70CQ2)	-0.079	-0.0424
USP9X_Q93008_1061_AICLDHAK (UniProt Q93008)	0.267	0.565
TTC1_Q99614_178_EMAINDCSK (UniProt Q99614)	0.303	-0.13
USP14_P54578_257_CTESEEEEVTK (UniProt P54578)	-0.254	-0.167
TXNDC5_Q8NBS9_353_FYAPWCGHCK (UniProt Q8NBS9)	-0.372	-1.61
TRIM33_Q9UPN9_582_GNMNCGAFQAHQMR (UniProt Q9UPN9)	-0.217	-0.598
TUBA4A_P68366_4_MRECISVHVGQAGVQMGNACWELYCLEHGIQPDGQMPSDK (UniProt P68366)	-0.0787	-0.408
UBR4_Q5T4S7_2554_AVQCLNTSSK (UniProt Q5T4S7)	-0.27	-0.543

Target	probe-labelled cysteine peptide fold change (10 µM)	probe-labelled cysteine peptide fold change (50 µM)
TRIM24_O15164_127+134_CPVCSQECAER (UniProt O15164)	0.118	-0.0216
UBAP2_Q5T6F2_71_NQDECIVALHDCNGDVNK (UniProt Q5T6F2)	0.0613	-0.0464
TXNDC5_Q8NBS9_350+353_FYAPWCGHCK (UniProt Q8NBS9)	-0.375	-1.05
VAPA_Q9P0L0_128_CVFEMPNENDK (UniProt Q9P0L0)	-0.217	-0.121
UQCRC2_P22695_192_NALANPLYCPDYR (UniProt P22695)	0.015	0.158
TXNIP_Q9H3M7_170_VSCMFIPDGR (UniProt Q9H3M7)	0.0303	-1.26
TSPYL1_Q9H0U9_375_NQDLICSFFTWFSDHSLPESDK (UniProt Q9H0U9)	0.781	1.06
VAV3_Q9UKW4_187_CPENDIR (UniProt Q9UKW4)	-0.136	-0.136
USP16_Q9Y5T5_24_TVPIDDSSETLEPVCR (UniProt Q9Y5T5)	-0.224	-0.204
TRNAU1AP_Q9NX07_157_ALTECQGAVGLGSKPVR (UniProt Q9NX07)	-0.212	-0.171
VIM_P08670_328_RQVQSLTCEVDALK (UniProt P08670)	0.00911	-0.139
USP3_Q9Y6I4_98_CDDFVVNDTK (UniProt Q9Y6I4)	-0.0308	-0.0909
TXNRD2_Q9NNW7_523_SGLDPTVTGCUG (UniProt Q9NNW7)	-1.15	-2.15
UROD_P06132_308_TVTLQGNLDPCALYASEEEIGQLVK (UniProt P06132)	-0.0737	0.0622
UVRAG_Q9P2Y5_186_TILLQVDQNCVR (UniProt Q9P2Y5)	-0.089	-0.0238
UBN1_Q9NPG3_765_ELSCQAPLNK (UniProt Q9NPG3)	-0.169	-0.168
UBA1_P22314_711_SLVLQRPQTWADCVTWACHHWHTQYSNNIR (UniProt P22314)	-0.12	0.238
UBR4_Q5T4S7_4890_KQQGYSTVSHFNIVHYDCHLAAVR (UniProt Q5T4S7)	0.0563	-0.151
TRIM25_Q14258_110_ASAPSPNAQVACDHCLK (UniProt Q14258)	-0.0981	-0.283
VPS26B_Q4G0F5_334_TPSQLSDNNCRQ (UniProt Q4G0F5)	-0.205	-0.321
UBR2_Q8IWV8_1717_GNPLHLCK (UniProt Q8IWV8)	-0.263	-1.31
UGGT1_Q9NYU2_880_MDFILSHAVYCR (UniProt Q9NYU2)	0.117	0.39
TTLL12_Q14166_126_ESGLQAAHPNSIFLIDHAWTCR (UniProt Q14166)	0.0995	0.0514
UBR1_Q8IWV7_1101_EVLTCILCQEEQEVK (UniProt Q8IWV7)	-0.162	0.733
TRANK1_O15050_1930_QHGCLLEAAR (UniProt O15050)	-0.0687	-0.106
